This is a sample that favours compounds with a hit; in the whole collection about 5.5% have one here.
Six1-Eya2 blk: inhibitors of human Six1/Eya2 interaction; Q15475+O00167; AlphaScreen GST-Six1/His-Eya2 binding, biochemical; active compounds read low; activity change, % (test concentration not listed); 0.56% of 360,000 active; AID 651725; in the data active means activity change below about -65%; inconclusive means mostly about -30% to -63%
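AlphaScreen with GST-Six1 and His-Eya2 (5X mix: 250 nM and 500 nM), glutathione donor and nickel acceptor beads; buffer 50 mM Tris pH 8.0, 300 mM NaCl, 1 mM TCEP; 1 h at 37 C in the dark.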
RORg inh: ROR gamma (mouse) transcription inhibition; AID 2551; P51450; Potency, µM (doses to about 53.6 µM), actives largely listed as inhibitors; 5.4% of 310,000 active; Drosophila S2 Gal4-RORgamma UAS-luciferase reporter, 20 h; further: nearly all actives have a fitted effect of over 60% in size
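Stable Schneider cell line, Gal4 DNA-binding domain fused to ROR gamma, UAS-luciferase. Cmpd 1 hr RT → CuSO4 700 uM final → 20 hr RT → luciferase reagent 10 min → luminescence.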
Gal4-VP16 FLuc: counter-screen for ROR gamma inhibitors: Gal4-VP16 reporter | Drosophila S2 Gal4-VP16 UAS-luciferase, luminescence, 20 h | Potency, µM (doses to about 53.6 µM), hits mostly inhibitors | 3.5% of 310,000 active;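 further: Gal4-VP16 expression switched on by copper sulfate through the metallothionein promoter; nearly all actives have a fitted effect of over 50% in size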
MBNL1-CUG inh: blocks human MBNL1 binding to CUG repeat RNA. Q9NR56. TR-FRET MBNL1-His/biotin-(CUG)12 binding, 665/545 ratio. Potency, µM (doses to about 57.5 µM), usual class: inhibitors. 0.036% of 280,000 active. AID 2675; active means well fitted inhibition curve with a large enough effect in the signal ratio, with a control signal flat, not every such curve was filed as active; inconclusive means small, poorly fitted or top-dose-only effect, or effect the other way, or a change in a side signal; inactive means no such curve, though single readings can be large or run the other way; the % refers to the signal ratio
Target sequence (Q9NR56 whole entry, looked up): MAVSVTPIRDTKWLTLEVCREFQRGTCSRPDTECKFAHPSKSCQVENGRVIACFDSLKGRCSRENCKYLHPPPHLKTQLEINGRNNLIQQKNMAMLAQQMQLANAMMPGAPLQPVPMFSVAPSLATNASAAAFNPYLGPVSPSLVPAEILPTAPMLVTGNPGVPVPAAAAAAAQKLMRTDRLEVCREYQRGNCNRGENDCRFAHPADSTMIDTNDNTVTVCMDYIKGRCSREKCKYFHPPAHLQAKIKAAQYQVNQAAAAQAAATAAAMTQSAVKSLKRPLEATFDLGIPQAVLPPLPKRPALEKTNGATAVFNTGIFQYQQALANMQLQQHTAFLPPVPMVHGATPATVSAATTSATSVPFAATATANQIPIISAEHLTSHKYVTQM
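Inhibition of protein-RNA binding appears as loss of TR-FRET between terbium anti-His antibody on MBNL1-His and streptavidin-XL665 on biotin-(CUG)12. Activity is normalized to buffer-only and uninhibited-complex controls.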
CtBP-E1A blk: inhibitors of CtBP/E1A interaction. AlphaScreen GST-E1A/His-CtBP binding, 1536-well; active compounds read low. AID 651724. activity change, % (no concentration beside the values). 0.49% of 340,000 active; in the data active means activity change below about -65%; inconclusive means mostly about -30% to -63%
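Homogeneous bead-based format: GST-tagged E1A captured on glutathione donor beads, His-tagged CtBP on nickel acceptor beads; compounds precede bead addition by 2 h at 37 °C.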
CBFb-RUNX1 inh: blocks binding between human CBF-beta and RUNX1. AID 1477. Q01196+Q13951. Potency, µM (highest dose often 59.8 µM), usual class: inhibitors. AlphaScreen CBFb-His/RUNX1-biotin binding, biochemical. 230,000 tested, under 10 active
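Proteins preincubated together for 20 min at RT before compound addition; 15 min later, nickel and streptavidin beads were added and left 90 min prior to AlphaScreen measurement.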
A number is an active result. Unless noted, the call rests on the fitted dose curve; in most records, active means well fitted curve in the direction sought with a large enough effect; inconclusive means small, poorly fitted or top-dose-only effect, or another doubt; inactive means no such curve, though single readings can be large; an effect the other way counts as inactive or inconclusive.

What do the screens show for `CCCCN1C(=O)C(CC(=O)NCCN2CCOCC2)CC(C(=O)N2CCOCC2)=C1C` (configuration not stated)?
Six1-Eya2 blk: inactive; CtBP-E1A blk: inactive

What do the screens show for `CCOC(=O)c1c(CN2CCN(c3ccccc3)CC2)oc2cc(Br)c(O)cc12`?
Six1-Eya2 blk: inactive; RORg inh: inactive; Gal4-VP16 FLuc: inactive; MBNL1-CUG inh: inactive

What do the screens show for `COc1ccc(C(=O)NCc2nnc(SCC(=O)Nc3nnc(C)s3)o2)cc1OC`?
Six1-Eya2 blk: inactive; RORg inh: inconclusive; Gal4-VP16 FLuc: inactive; MBNL1-CUG inh: inactive; CtBP-E1A blk: inactive; CBFb-RUNX1 inh: inactive

How did CN(C)c1ccc(C(C(=O)NCc2ccccc2)N(Cc2cccnc2)C(=O)c2snc(C(N)=O)c2N)cc1 (configuration not stated) do in these assays?
Six1-Eya2 blk: inactive; RORg inh: inactive; Gal4-VP16 FLuc: inactive; MBNL1-CUG inh: inconclusive; CtBP-E1A blk: inactive

Results for O=c1c2cc(Br)ccc2[nH]c(=S)n1Cc1ccccn1 ?
Six1-Eya2 blk: inactive; RORg inh: 2.8µM; Gal4-VP16 FLuc: inconclusive; MBNL1-CUG inh: inactive; CtBP-E1A blk: inactive; CBFb-RUNX1 inh: inactive

Results for Cc1nc(NC(=O)CN2CC(C)OC(C)C2)sc1C(=O)N(C)C (configuration not stated) ?
Six1-Eya2 blk: inactive; RORg inh: inactive; Gal4-VP16 FLuc: inactive; MBNL1-CUG inh: inactive; CtBP-E1A blk: inactive

How did N#CC1(CCCN2CCCCC2)c2ccccc2CCc2ccccc21 do in these assays?
Six1-Eya2 blk: inactive

What do the screens show for `O=C(N/N=C/c1ccc(-c2ccc([N+](=O)[O-])cc2)o1)C(O)c1ccccc1` (configuration not stated)?
Six1-Eya2 blk: inactive; RORg inh: inactive; Gal4-VP16 FLuc: inconclusive; MBNL1-CUG inh: inconclusive; CtBP-E1A blk: inactive; CBFb-RUNX1 inh: inactive

How did O=C(NC(=S)Nc1ccccc1[N+](=O)[O-])c1ccccc1 do in these assays?
Six1-Eya2 blk: inactive; RORg inh: inconclusive; Gal4-VP16 FLuc: 2µM; MBNL1-CUG inh: inconclusive; CtBP-E1A blk: inactive; CBFb-RUNX1 inh: inactive

How did CC(=O)c1cccc(N/C=C\C(=O)c2ccc(C)cc2)c1 do in these assays?
Six1-Eya2 blk: inactive; RORg inh: 2.2µM; Gal4-VP16 FLuc: 8.9µM; MBNL1-CUG inh: inconclusive; CtBP-E1A blk: inactive; CBFb-RUNX1 inh: inactive

Results for COCc1cc(CN2CCN(C)CC2)c(O)c2ncccc12 ?
Six1-Eya2 blk: -92; RORg inh: 3.2µM; Gal4-VP16 FLuc: 5.6µM; MBNL1-CUG inh: inactive; CtBP-E1A blk: -93; CBFb-RUNX1 inh: inactive

What do the screens show for `CN(Cc1ccccc1)C(=O)COC(=O)c1ccccc1SCC(=O)N1CCCC1`?
Six1-Eya2 blk: inactive; CtBP-E1A blk: inactive

Results for O=C(N/N=C/c1ccc(Br)s1)c1cccs1 ?
Six1-Eya2 blk: inactive; RORg inh: 3.2µM; Gal4-VP16 FLuc: 5µM; MBNL1-CUG inh: inactive; CtBP-E1A blk: inactive; CBFb-RUNX1 inh: inactive

What do the screens show for `Cc1c(-c2ccccc2)sc2nc[nH]c(=S)c12`?
Six1-Eya2 blk: inactive; RORg inh: 0.501µM; Gal4-VP16 FLuc: 1µM; MBNL1-CUG inh: inactive; CtBP-E1A blk: inactive; CBFb-RUNX1 inh: inactive

Results for Cc1ccc2nc(N(CCCN(C)C)C(=O)c3cc(-c4cccs4)nc4ccccc34)sc2c1 ?
Six1-Eya2 blk: inactive; RORg inh: 14µM; Gal4-VP16 FLuc: inconclusive; MBNL1-CUG inh: inactive; CtBP-E1A blk: inconclusive

How did CC(C)NC(=O)NNC(=O)Cn1nnc(-c2cccc(Cl)c2Cl)n1 do in these assays?
Six1-Eya2 blk: inactive; RORg inh: 32µM; Gal4-VP16 FLuc: inactive; MBNL1-CUG inh: inactive; CtBP-E1A blk: inactive; CBFb-RUNX1 inh: inactive

Screening data deposited in PubChem BioAssay by National Center for Advancing Translational Sciences (NCATS).
